# The source made the active and inactive calls. How the calls were made is not given here.
# Molecular target: Pantothenate synthetase (Mycobacterium tuberculosis (strain ATCC 25618 / H37Rv)) (UniProt P9WIL5)
# Assay: Recombinant Mtb pantothenate synthetase (PanC) inhibitors, coupled enzyme, confirmatory (AID 375);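 further: 0% = full reaction with vehicle and 100% = no enzyme background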
# Settings: coupled enzyme assay; at 10 µM, stronger effect = higher value
# Chain of Pantothenate synthetase (Mycobacterium tuberculosis (strain ATCC 25618 / H37Rv)) (P9WIL5 whole entry, looked up): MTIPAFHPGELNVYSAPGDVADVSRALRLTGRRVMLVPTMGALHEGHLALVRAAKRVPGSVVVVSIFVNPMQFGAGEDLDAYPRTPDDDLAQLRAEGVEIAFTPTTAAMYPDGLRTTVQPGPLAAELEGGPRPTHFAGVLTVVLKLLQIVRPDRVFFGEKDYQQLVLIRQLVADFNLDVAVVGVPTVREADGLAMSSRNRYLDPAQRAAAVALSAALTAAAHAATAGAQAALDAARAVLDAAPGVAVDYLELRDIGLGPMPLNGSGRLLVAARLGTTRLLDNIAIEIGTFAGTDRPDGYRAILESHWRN
row,SMILES,inhibition
1,CCCCc1nc2n[nH]c(N)c2c2c1CCCC2,0% (inactive)
2,OC(CNCCc1ccccc1)c1ccccc1 (stereo not given),2% (inactive)
3,O=C(CCN1C(=O)COc2ccccc21)NCCN1CCN(c2cccc(Cl)c2)CC1,0% (inactive)
4,O=C(O)c1cc(=O)cc(C(=O)O)[nH]1,0% (inactive)
5,CCc1cc2ccc(C)cc2nc1SCC(=O)N1CCN(C(=O)c2ccco2)CC1,0% (inactive)
6,COc1ccc(Cl)c(N2CCN(CCCNC(=O)Nc3ccc(C)cc3)CC2)c1,0% (inactive)
7,COc1ccccc1NS(=O)(=O)c1ccc(NC(=O)c2nc3ncccn3n2)cc1,0% (inactive)
8,COc1ccc2c(c1)c1c(n2C(C)=O)C(OC(C)=O)=NCC1,0% (inactive)
9,Cc1nc2sc(C(c3ccc(Br)cc3)N3CC(C)OC(C)C3)c(O)n2n1 (stereo not given),0% (inactive)
10,CC(C(=O)O)c1ccc(-c2ccccc2)c(F)c1 (stereo not given),0% (inactive)
11,O=C(Nc1cccc(Cl)c1)N1CCN(Cc2ccccc2)CC1,5% (inactive)
12,Cc1cc(C)n(-c2nnc(C)n2/N=C/c2ccccc2F)n1,9% (inactive)
13,C#CCN(C)Cc1ccccc1,3% (inactive)
14,COc1ccc(C2(C(=O)Nc3cc(C)on3)CCOCC2)cc1,2% (inactive)
15,O=C(Nc1ccc(Br)c2cccnc12)c1ccc(Cn2cc(Cl)cn2)o1,1% (inactive)
16,Cc1ccc(NC(=O)C2CC=CCC2C(=O)N2CCCCC2)cc1 (stereo not given),0% (inactive)
17,CCOc1ccc(-c2noc(-c3ccncc3)n2)cc1OCC,4% (inactive)
18,C=Cn1c(C(=O)O)cc(CC)c1-c1ccccc1,9% (inactive)
19,Cc1c(C)c2cc(Cl)c(O)c(CN3CCCCC3)c2oc1=O,1% (inactive)
20,Cc1nc2ccccc2c2oc(C(=O)NCc3ccccn3)cc12,2% (inactive)

row,SMILES,inhibition
1,CC1(C)CC(=O)C2=C(C1)NC(=O)CC2c1ccc(N(CCC#N)CCC#N)cc1 (stereo not given),9% (inactive)
2,CC1(C)CC(=O)C(CC2=C(O)CC(C)(C)CC2=O)=C(O)C1,4% (inactive)
3,COc1ccc(C(=O)N2CCCc3ccccc32)cc1,0% (inactive)
4,O=C1C(c2ccncc2)=C(O)c2ccccc21,0% (inactive)
5,COc1ccccc1Nc1nc(N)nc(CSc2nccc(C)n2)n1,0% (inactive)
6,CCOc1ccc2nc(NC(=O)CSc3nnnn3C3CCCCC3)sc2c1,1% (inactive)
7,COc1ccc(-c2nc3c(c(=O)n(C)c(=O)n3C)n2CC2CC(c3ccccc3)=NO2)cc1OC (stereo not given),1% (inactive)
8,Cc1[nH]nc2c1C1(CCN(C(=O)c3ccccc3)CC1)C(C#N)=C(N)O2,0% (inactive)
9,CCN(C(=O)c1cc(Cl)ccc1OC)c1ccccc1,0% (inactive)
10,CCC(Sc1ccc2nnc(-c3ccc(F)cc3)n2n1)C(=O)OC (stereo not given),0% (inactive)
11,CC(C)CCn1c(=O)c2ccccc2n2c(CN(C)Cc3ccccc3)nnc12,0% (inactive)
12,O=C(OCC(=O)c1ccc[nH]1)c1ccc(S(=O)(=O)N2CCCCC2)cc1,1% (inactive)
13,CCCCN(Cc1cc2cc(OC)ccc2[nH]c1=O)C(=O)c1ccccn1,1% (inactive)
14,O=C(Nc1ccccn1)N1CCOCC1,4% (inactive)
15,COC(=O)C(C)Oc1ccc2c3c(c(=O)oc2c1)CCCCC3 (stereo not given),2% (inactive)
16,Cc1ccc(N2CC(C(=O)N3CCN(C(=O)c4ccco4)CC3)CC2=O)cc1 (stereo not given),0% (inactive)
17,O=C(Nc1ccccc1)N(O)c1ccc(Cl)cc1,4% (inactive)
18,N#CC1=C(N)OC2=C(C(=O)CCC2)C1CCc1ccccc1 (stereo not given),1% (inactive)
19,O=C(c1ccco1)N(Cc1cc2ccccc2[nH]c1=O)C1CCCCC1,0% (inactive)
20,Nc1nc2n(n1)C(c1cccc(Br)c1)CC(c1ccccc1)N2 (stereo not given),0% (inactive)
